A selection: hits, their analogues and other compounds. The true share with any hit is near 2.8%.
EBV LMP1 NFkB – reduces LMP1-driven NF-kappaB luciferase signal | actives 0.69% (n = 350,000) | LMP1-induced NF-kappaB luciferase reporter cells, luminescence | inhibition, % at 12.5 µM; in the data active means inhibition above about 41%; inconclusive means no clear call, values can overlap the other calls;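 further: 0% = neutral control wells and 100% = reference inhibitor control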
PAX8 reporter – inhibitors of PAX8 transcriptional activity in RMG-I cells; RMG-I TPO-luciferase reporter, SteadyGlo, 24 h; inhibition, % at 12.6 µM; actives 1.2% (n = 360,000); AID 652154;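 active means mean replicate inhibition at least 60% with every replicate also reaching 60%; inconclusive means only one of the two criteria is met; inactive means mean below 60% and not all replicates reaching 60%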;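 further: luciferase light reporting Pax8 driven TPO promoter activity; plate controls were median of neutral control wells for no effect and mitoxantrone controls for full effect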
Shn3 inh set2 – inhibitors of Schnurri-3 3'UTR reporter in osteoblasts; Clone20 osteoblast Shn3 3'UTR firefly luciferase, 24 h; inhibition, % at 12.5 µM; actives 0.52% (n = 360,000);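 active means mean inhibition of at least 75% with every replicate also reaching 75%; inconclusive means mean inhibition at least 75% but some replicate below; inactive means mean inhibition below 75%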;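 further: 0% = median of neutral control wells and 100% = pilot-screen positive control compound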
Peg3 promoter – inhibitors of Peg3 promoter; HeLa PEG-Prom luciferase reporter, luminescence, overnight; inhibition, % at 20 µM; actives 1.7% (n = 360,000); AID 588405;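 active means inhibition of at least 50% at 20 µM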
HIF-2a block – HIF-2a inhibition | AID 624352 | actives 0.72% (n = 360,000) | inhibition, % at 18.8 µM | 786-0 RCC cells HIF-2a reporter, luciferase luminescence, overnight;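 active means inhibition of the luminescence signal of 40% or more relative to plate controls, in a single-dose primary screen at 18.75 µM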
TRPM1 prom inh – MITF TRPM1 promoter inhibition in SK-MEL-5 cells; SK-MEL-5 TRPM1 promoter luciferase, 24 h; inhibition, % at 12.5 µM; actives 0.83% (n = 330,000);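 active means mean inhibition across replicates of 60% or more, whatever share of single replicates reaches that level; inconclusive means some that reach 60%, reason not given; inactive means mean inhibition across replicates below 60%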
An asterisk follows results filed as active; ? = inconclusive; . = no result given.

SMILES	EBV LMP1 NFkB	PAX8 reporter	Shn3 inh set2	Peg3 promoter	HIF-2a block	TRPM1 prom inh
COC(=O)C[C@@H]1C=C[C@H](NS(=O)(=O)c2ccccc2F)[C@@H](CO)O1	.	1	.	.	.	.
CCN(CC)S(=O)(=O)c1ccc(N=NC2=C(O)CCCC2=O)cc1	63*	17	10	3	13	-6
Cc1ccc(C23CC4CC(CC(CC(=O)NC(C)(C)CO)(C4)C2)C3)cc1	3	34	-26	-8	16	1
Cc1cccc(-c2ccc3ncnc(NCc4cccs4)c3c2)c1	-5	65*	11	9	8	43
COc1ccc([Si](C)(C)[C@@H]2[C@@H](CCO)O[C@]3(C(=O)N(Cc4cccc(N5CCOC5=O)c4)c4ccccc43)[C@H]2C)cc1	.	102*	.	.	.	.
C[C@@H]1CN([C@H](C)CO)C(=O)c2cc(NC(=O)Nc3ccc(F)cc3)ccc2O[C@@H](C)CCCCO[C@H]1CN(C)C(=O)C1CCCCC1	.	86*	.	.	.	.
Cc1ccc(C(=O)CSc2nnnn2C(C)C)c(C)c1	46*	2	22	2	0	3
CC(C)Cn1c([N+](=O)[O-])nc2c1c(=O)[nH]c(=O)n2C	-3	78*	.	17	9	40
CN1c2ccc(-c3cccc(C#N)c3)cc2[C@H]2[C@H](CCN2S(=O)(=O)c2cccc(F)c2)[C@H]1CO	.	26	.	.	.	.
Cc1ccc(C(=O)N2CCC(C(=O)c3ccc(F)cc3)CC2)cc1	-5	27	32	20	6	-6
O=C(/C=C/c1ccc(N2CCCCC2)c([N+](=O)[O-])c1)c1ccc(S(=O)(=O)N2CCCC2)cc1	6	-3	61	55*	21	-2
CCCCC#Cc1ccc2c(c1)COc1c3ccccc3nn1-2	-21	-67	-66	-319	-254	-14
Cc1noc(C)c1S(=O)(=O)Nc1ccc2c(c1)C(=O)N([C@@H](C)CO)C[C@@H](C)[C@@H](CN(C)S(=O)(=O)c1ccc(Cl)cc1)OCCCC[C@@H](C)O2	.	59	.	.	.	.
CC(S(=O)(=O)c1ccccc1)S(=O)(=O)c1ccccc1	-1	15	16	-5	6	.
COc1cc(/C=C/CN2CCC(C(=O)NC(c3ccc(F)cc3)c3ccc4ccccc4n3)CC2)ccc1OC(C)=O (centres undefined)	.	4	0	91*	-42	.
COc1ccc(CN([C@H](CO)CC(C)C)S(=O)(=O)N(Cc2ccccc2)[C@H](CO)CC(C)C)cc1	3	57	26	83*	7	1
C[C@@H]1CCCCO[C@H](CN(C)S(=O)(=O)c2cccs2)[C@H](C)CN([C@@H](C)CO)C(=O)c2cc(NS(=O)(=O)c3ccccc3)ccc2O1	.	25	.	.	.	.
C[C@@H]1CN([C@@H](C)CO)C(=O)c2cccc(N(C)C)c2O[C@@H]1CN(C)S(=O)(=O)c1cn(C)cn1	.	-10	.	.	.	.
c1ccc(C(CN2CCOCC2)c2ccccc2)cc1	5	.	10	9	9	1
Cc1ccc(-c2cc3onc(-c4ccccc4)c3c(=O)n2C)cc1	38	-72	-18	-5	18	97*
Cc1ccc(C(=O)N/C(=C\c2ccc(-c3cccc([N+](=O)[O-])c3)o2)C(=O)NCCCN2CCOCC2)cc1	7	12	4	94*	-5	16
CC(C)NC(=O)N(C)C[C@@H]1Oc2c(NS(=O)(=O)c3ccc(F)cc3)cccc2C(=O)N([C@H](C)CO)C[C@@H]1C	.	1	.	.	.	.
CO[C@H]1CN(C)C(=O)c2cc(NC(=O)CC(F)(F)F)ccc2OC[C@@H](C)N(S(=O)(=O)c2cn(C)cn2)C[C@@H]1C	.	-8	.	.	.	.
CC(=O)n1cc(C(C[N+](=O)[O-])SCCN)c2ccccc21 (centres undefined)	22	.	43	47	31	86*
COc1ccc(S(=O)(=O)N(C)C[C@@H]2Oc3ncc(-c4ccc(F)cc4)cc3C(=O)N([C@H](C)CO)C[C@@H]2C)cc1	.	9	.	.	.	.
SMILES	EBV LMP1 NFkB	PAX8 reporter	Shn3 inh set2	Peg3 promoter	HIF-2a block	TRPM1 prom inh
CO[C@@H]1CN(C)C(=O)c2ccc(NC(=O)C3CCCCC3)cc2OC[C@H](C)N(C(=O)c2ccccc2)C[C@@H]1C	.	10	.	.	.	.
CC1=CC(C)(C)N2C(=O)C3(NCCc4c3[nH]c3ccccc43)c3cc(C)cc1c32 (centres undefined)	-2	88*	32	20	-5	-9
CN(C)CCOc1ccc(/C(=C(/CCCl)c2ccccc2)c2ccccc2)cc1	5	-2	-1	74*	-8	1
O=C(N/N=C(\c1ccccc1)c1cccnc1)c1cccc(F)c1	46*	73*	95*	53*	3	90*
O=c1c2cnn(-c3ccccc3)c2nc(-c2cccs2)n1-c1ccc(Br)cc1	43*	.	2	-59	-75	1
O=C(Nc1cc(F)ccc1F)N1C[C@H]2[C@@H](c3ccccc31)[C@H](CO)N2Cc1cccnc1	.	20	.	.	.	.
C[C@@H]1CN([C@@H](C)CO)C(=O)c2cc(NC(=O)Nc3ccc(C(F)(F)F)cc3)ccc2O[C@@H](C)CCCCO[C@@H]1CN(C)C(=O)Nc1ccccc1	.	-12	.	.	.	.
O=C(/C=C/c1ccc([N+](=O)[O-])cc1)NCCOc1ccc(F)cc1	-2	9	1	10	4	5
Cc1cc(C)cc(C(=O)NCC(=O)OCN2C(=O)c3ccccc3C2=O)c1	-5	-6	-7	52*	-7	1
O=C(Cc1ccccn1)NCC[C@@H]1CC[C@H](NC(=O)Nc2ccc(F)cc2)[C@H](CO)O1	.	0	.	.	.	.
Cc1cc(C)cc(N(C(=O)c2nsc(Cl)c2Cl)C(C(=O)NC2CCCC2)c2ccc(O)cc2)c1 (centres undefined)	-2	22	11	60*	8	17
O=C(CN(C1CCCCC1)S(=O)(=O)c1ccc(F)cc1)NCC1CCCO1 (centres undefined)	-132	45	97*	98*	22	86*
CC(C)NC(=O)Nc1ccc2c(c1)C(=O)N(C)[C@H]1CC[C@@H](CC(=O)NC3CCCCC3)O[C@@H]1CO2	.	3	.	.	.	.
CCCOc1ccc2oc(=O)c3c(c2c1)CCCN3C(=O)CN1CCN(c2ncccn2)CC1	-6	.	94*	15	4	1
COc1ccc2c(c1)-c1c(ssc1=S)C(C)(C)N2S(=O)(=O)c1ccc(C)cc1	-10	20	27	45	19	8
Cc1cc(C)c2cc(C#N)c(N3CCCN(C(=S)NCCCN(C)C)CC3)nc2c1	-21	6	12	104*	10	88*
COc1cccc(-c2nn(-c3ccccc3)cc2C(=O)n2nnc3ccccc32)c1	1	11	61	50*	14	7
COc1cc(OC)c2c(-c3cccc(-c4ccc(OC)c(OC)c4)c3)cc(=O)oc2c1	22	-9	10	-18	-2	?
COc1ccc(NC(=O)N(C)[C@H]2C[C@H]3c4[nH]c5ccccc5c4CCN3C[C@H]2[C@H](C)O)cc1	5	-19	1	-7	-12	.
O=C(NC1CCCCC1)C(c1ccc(F)cc1)N(Cc1ccco1)C(=O)Cn1nnc2ccccc21 (centres undefined)	7	.	-4	4	2	-22
